Rango release inh: inhibitors of RanGTP-induced Rango-importin beta complex dissociation; O95149+P62826; Biochemical FRET Rango-importin beta, RanGTP-induced dissociation; Potency, µM (highest dose often 46.1 µM), inactives show at the top dose activity change, negative = inhibition; hit rate 0.071% among 340,000; note: potency is the fitted concentration of half-maximal effect; % of control where 0% means no effect; nearly all actives have a fitted effect of over 45% in size
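Rango/importin beta premix (0.1/0.25 uM final), PBS + 1 mM DTT + 0.02% Tween-20 + 0.1% BSA; cpd 5 min RT; FRET pre-read; + RanGTP-RCC1 (0.6 uM Ran, 2 mM GTP, 0.2 uM RCC1); 45 min RT; FRET post-read, ex 430, em 486/530 nm.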
Rango-impB inh: inhibitors of Rango-importin beta complex formation; Q14974; Rango CFP/YFP FRET sensor + importin beta, 45 min; Potency, µM (top dose mostly 92.2 µM), for the others: at the highest dose inhibition of complex formation; hit rate 0.031% among 340,000; AID 540263;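 note: potency is the fitted concentration of half-maximal effect; 0% = DMSO wells and 100% = buffer wells lacking importin beta; nearly all actives have a fitted effect of over 15% in size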
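FRET biosensor (snurportin 1 IBB flanked by EYFP and cerulean), 50 nM, with compound 5 min, then 0.125 microM importin beta in PBS, 1 mM DTT, 0.02% Tween-20, 0.1% BSA. CFP/YFP ratio read after 45 min at room temperature; pre-read flags interference.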
MmCpn inh: M. maripaludis TRiC chaperonin inhibition; AID 504842; purified Mm-Cpn ATPase, ADP Transcreener TR-FRET; hit rate 0.031% among 330,000; Potency, µM (series often up to 76.9 µM), without a hit: at the highest dose activity, negative = inhibition, hits mostly inhibitors; active = well fitted inhibition curve with a large enough effect; inconclusive = small, poorly fitted or top-dose-only effect; note: potency is the fitted concentration of half-maximal effect; % is set by controls: 0 for no effect and ±100 for the full control effect; nearly all actives have a fitted effect of over 80% in size
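ATPase turnover read by TR-FRET ADP competition (Eu cryptate antibody/ADP-d2, 665/590 nm): 10uM ATP final, 25nM Mm-CPN final, 30 min 37degC after 10-min compound preincubation, pH 7.4 Tris/KCl/MgCl2/DTT buffer.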
D3 ag: D3 dopamine receptor (human) agonism. max activation, %. AID 652048. hit rate 0.58% among 410,000. P35462. D3R DiscoveRx beta-arrestin cells, luminescence, 90 min; in the data active = max activation above about 30%; note: 0% is about no effect
Target sequence (P35462 whole entry, looked up): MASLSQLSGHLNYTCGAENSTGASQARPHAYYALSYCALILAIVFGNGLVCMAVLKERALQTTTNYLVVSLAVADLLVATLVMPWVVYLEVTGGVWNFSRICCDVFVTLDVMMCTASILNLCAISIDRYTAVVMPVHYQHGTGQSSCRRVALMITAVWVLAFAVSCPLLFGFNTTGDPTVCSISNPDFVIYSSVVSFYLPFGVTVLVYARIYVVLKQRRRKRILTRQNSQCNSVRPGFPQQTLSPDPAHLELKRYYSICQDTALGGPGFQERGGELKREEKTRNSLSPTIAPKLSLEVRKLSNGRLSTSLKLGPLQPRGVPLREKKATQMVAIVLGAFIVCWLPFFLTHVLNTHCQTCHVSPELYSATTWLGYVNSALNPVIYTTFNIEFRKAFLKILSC
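Agonist-mode cell screen: cells plated at 1500/well and incubated overnight at 37 °C, then exposed to library compounds for 90 min at 37 °C. Detection reagent was added for 30–60 min at room temperature, and luminescence was read.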
D3 antag: blocks the human D3 dopamine receptor | D3R cells, DiscoveRx beta-arrestin luminescence, antagonist mode; hits give low values | max response, negative = inhibition, % | hit rate 2.5% among 360,000 | AID 652054 | P35462; in the data active = max response below about -50%; inconclusive = no clear call, values can overlap the other calls; note: % is set by controls: 0 for no effect and ±100 for the full control effect
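Cells expressing the human receptor were seeded at 1500 cells/well, incubated overnight at 37 degrees C in 5% CO2, then exposed to library compounds with dopamine controls for 90 minutes at 37 degrees C before luminescent detection.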
PTAP TSG101 blk: blocks PTAP/TSG101 interaction to inhibit HIV-1 budding | 340,000 tested, under 10 active | Q99816 | Fluorescence polarization, FITC-PTAP peptide / Tsg101 binding | Potency, µM (highest dose often 115 µM), for the others: top-dose activity change, negative = inhibition, usual class: inhibitors; active = well fitted inhibition curve with a large enough effect in the main read-out, with a control signal flat, not every such curve was filed as active; inconclusive = small, poorly fitted or top-dose-only effect, or effect the other way, or a change in a side signal; inactive = no such curve, though single readings can be large or run the other way; note: potency is the fitted concentration of half-maximal effect; % of control where 0% means no effect
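FP read-out: FITC-PTAP peptide, 50 nM final, binding Tsg101 binding domain, 10 uM final; 20 min, r.t.; 10 mM HEPES pH 7.5, 0.15 M NaCl, 0.01% Tween 20, 3 mM EDTA, 0.1 mM TCEP.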
An asterisk follows results filed as active; u = inconclusive; x = no result given. The list is not random: actives were taken first. Their share in the collection is about 2.9%. Unless noted, calls come from the whole dose curve.

SMILES	Rango release inh	Rango-impB inh	MmCpn inh	D3 ag	D3 antag	PTAP TSG101 blk
OC1(c2cccc(C(F)(F)F)c2)CCN(c2ncnc3c2[nH]c2ccc(F)cc23)CC1	20%	1%	x	40*	-25	3%
COc1ccc(-c2nc3ccccc3o2)cc1NC(=O)c1ccc(-c2cccc(Cl)c2C)o1	x	x	x	4	x	x
C=C1C(=O)O[C@@H]2[C@H]1CC[C@H](C)[C@]1(O)CCC(=O)[C@@]21C	7%	5%	-2%	2	-3	-3%
CCCCCC(=O)Nc1cccc(C2=NOC3(C2)C[C@@H](C(N)=O)N(C(=O)Cc2ccc([N+](=O)[O-])cc2)C3)c1 (stereo not given in full)	1%	0%	0%	2	-56*	-3%
O=C(NC(=S)NCc1ccccc1)C1CCCCC1	0%	0%	1%	-2	-54*	-2%
Cc1ccc(OCc2nnc(SCC(=O)c3cccs3)n2-c2ccccc2)cc1C	-14%	2%	2%	0	-53*	0%
CCOc1ccc(C(=O)NCCc2sc(-c3ccc(OC)c(OC)c3)nc2C)cc1	x	x	x	16	x	x
COc1cccc(CC2(CO)CCN(Cc3ccc4cccc(F)c4n3)CC2)c1	22%	-4%	-1%	-17	-82*	2%
COc1ccccc1C(=O)NC(CCSC)C(=O)NCC(c1ccco1)N(C)C (stereo not given)	-4%	-3%	0%	-6	-67*	-4%
O=C(NCCCN1CCN(c2cccc(Cl)c2)CC1)c1sc2ncccc2c1-n1cccc1	x	x	x	3	x	x
COc1ccc(C(O)c2nc(-c3ccccc3)cs2)cc1 (stereo not given)	x	x	x	63*	-7	x
Cc1ccc(N2C(=O)CC(N3CCN(C4CCc5ccccc5C4)CC3)C2=O)cc1 (stereo not given)	4%	-1%	-2%	-14	-55*	-7%
COCCCNCCOCCSc1ccc(Cl)cc1	2%	2%	2%	-31	-68*	-4%
COc1ccc(Cn2c(CO)cnc2SCC(=O)Nc2cc(C)on2)cc1	-5%	1%	1%	4	7	-4%
O=C(/C=C/NNC(=O)c1ccc(Br)cc1)c1ccccc1	u	-3%	-1%	-17	-5	-8%
Cc1ccc(Cn2c(CCNC(=O)c3cccc(C)c3)nc3ccccc32)cc1	x	x	x	-13	x	x
Cc1ccc(-c2c[n+](CC(=O)Nc3ccccc3C)c3n2CCC3)cc1	-2%	4%	-4%	-34	-63*	-4%
Brc1ccc2c(c1)CN1CCCC1=N2	-2%	-1%	-9%	-7	-50*	-1%
COc1cc(/C=C2/N=C(C3CCCCC3)OC2=O)cc(OC)c1OC	1%	-1%	-1%	-4	-69*	-6%
Cc1cc(OC(C)C(=O)N(Cc2ccco2)Cc2ccccc2F)cc(C)c1Cl (stereo not given)	x	x	x	-7	x	x
CCOC(=O)Cc1ccc(Nc2nc(NC)nc3ccsc23)cc1	x	x	x	-23	-78*	x
Cc1ccc(C)c(Cc2c(C)nc3c(C(=O)NCc4ccc5c(c4)OCO5)cnn3c2C)c1	x	x	1%	x	x	x
Cc1ccc(C(=O)O/N=C/c2c(N3CCOCC3)n(C)c3ccccc23)cc1	2%	3%	0%	53*	46	-8%
CN1CCN(CCn2c(=S)[nH]c3ccccc3c2=O)CC1	-13%	3%	-3%	-6	14	0%
OCC1(Cc2cccc(F)c2)CCN(Cc2ccc3cccc(F)c3n2)CC1	-7%	0%	1%	-7	-75*	-3%
SMILES	Rango release inh	Rango-impB inh	MmCpn inh	D3 ag	D3 antag	PTAP TSG101 blk
CCCCCCCCCCCC[N+](C)(C)Cc1ccccc1	x	x	x	-13	x	x
Clc1cccc(OCCN2CCN(CCOc3cccc(Cl)c3)CC2)c1	-6%	2%	1%	58*	-21	0%
O=C(Nc1cc(S(=O)(=O)N2CCCC2)ccc1OCC(F)(F)F)c1ccncc1	x	x	x	2	15	x
Cc1nnc(NC(=O)CSc2ncnc3c2cnn3-c2ccccc2C)s1	-14%	-2%	3%	6	-63*	2%
CCn1ccc(C(=O)Nc2cccc(Cl)c2)n1	29%	-1%	0%	13	-7	2%
O=C(/C=C/c1cccc(F)c1)NC1CCN(Cc2ccccc2)CC1	-17%	-4%	1%	-9	u	1%
COc1cccc(OCc2cc(C(=O)N3CCN(c4ccccc4OC)CC3)no2)c1	19%	6%	0%	-19	-63*	2%
CC(=O)N1CCc2cc(S(=O)(=O)NC(Cc3ccccc3)C(=O)Nc3ccc(C)cc3C)ccc21 (stereo not given)	x	x	x	4	x	x
O=C(CN1CCCC1)Nc1ccc(Br)cc1	12%	u	3%	-1	-17	-1%
CCc1ccc(NC(=O)CC2C(=O)N(c3ccc(OC)cc3)C(=O)N2Cc2cccs2)cc1 (stereo not given)	x	x	x	26	x	x
Clc1ccc(C2NCCc3sccc32)cc1 (stereo not given)	6%	5%	-2%	-13	-24	0%
CCCn1nnnc1SCC(=O)NNC(=O)C1CCCCC1	x	x	-1%	x	x	x
COc1ccccc1Nc1sc(C(=O)c2ccc3c(c2)OCO3)c(N)c1S(=O)(=O)c1ccccc1	x	x	x	-21	x	x
CC(=O)Nc1ccccc1OCCCN1CCC(C(O)(c2ccccc2)c2ccccc2)CC1	x	x	x	-14	-70*	x
O=C(c1ccc(F)cc1)C1CCN(Cc2ccc(F)cc2)CC1	-22%	5%	-1%	-22	-88*	1%
NCCCNCCCCNC(=O)C(O)NC(=O)CCCCCCN=C(N)N (stereo not given)	x	x	x	-2	x	x
COc1ccc(-n2c(=O)c3sc4ccccc4c3n(Cc3ccccc3)c2=O)cc1	x	x	x	7	x	x
COc1ccc(CCNC(=O)c2cc3sccc3n2Cc2ccc(Cl)cc2)cc1OC	x	x	x	-13	x	x
CCOc1ccc(NC(=O)Cn2cc(C(=O)c3ccccc3)c(=O)c3cc4c(cc32)OCCO4)cc1	x	x	x	-4	x	x

Screening data deposited in PubChem BioAssay by National Center for Advancing Translational Sciences (NCATS).
